According to PubChem BioAssay (NCI):
The panel holds about 79,000 compounds, 15% with a hit somewhere; the sample as a whole holds those more often. The source made the active and inactive calls. Rule as the data show it: active = growth inhibition above about 70%; inactive = the rest.

Legend:
[1] = NCI Yeast Anticancer Drug Screen. Data for the rad50 strain (AID 155);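 also: 0% = growth of vehicle-only cultures of the same strain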; conditions: S. cerevisiae rad50 strain growth inhibition; at 50.0 µM; active compounds read high
Method in brief: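 Compounds were tested on a yeast strain with an engineered DNA damage repair alteration; the reported value is growth inhibition normalised to vehicle treatment.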

[2] = NCI Yeast Anticancer Drug Screen. Data for the mec2-1 strain (AID 157); conditions: S. cerevisiae mec2-1 strain, at 50.0 µM, active compounds read high
Method in brief: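 Each compound was tested on mec2-1 yeast, a strain altered in DNA damage repair or cell cycle control. Growth inhibition is reported relative to vehicle.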

[3] = NCI Yeast Anticancer Drug Screen. Data for the sgs1 mgt1 strain (AID 161);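 also: 0% = growth of cultures given vehicle only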; conditions: S. cerevisiae sgs1 mgt1 strain, at 50.0 µM, active compounds read high
Method in brief: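 Test agents were incubated with a DNA-repair-mutant yeast strain. Growth was then read and compared against vehicle-treated controls.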

[4] = NCI Yeast Anticancer Drug Screen. Data for the bub3 strain (AID 167); conditions: S. cerevisiae bub3 mutant strain, at 50.0 µM, active compounds read high
Method in brief: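 Growth of a checkpoint-deficient yeast mutant is measured after compound exposure. Values represent inhibition relative to vehicle.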

[5] = NCI Yeast Anticancer Drug Screen. Data for the mlh1 rad18 strain (AID 175); conditions: S. cerevisiae mlh1 rad18 strain growth inhibition; at 50.0 µM; active compounds read high
Method in brief: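 Inhibition values reflect reduced growth of mutant yeast versus vehicle-treated controls following compound exposure; the mutations affect DNA damage repair.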

[6] = NCI Yeast Anticancer Drug Screen. Data for the cln2 rad14 strain (AID 165);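 also: 0% = growth equal to vehicle treated cultures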; conditions: S. cerevisiae cln2 rad14 strain, at 50.0 µM, active compounds read high
Method in brief: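 Test compounds were added to cln2 rad14 yeast cultures; inhibition of growth was then determined by comparison with vehicle treatment.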

Measured: growth inhibition

O=C(Nc1ccc(Cl)cc1)Nc1nnc2nc(CC(=O)c3ccccc3)c(=O)[nH]n12
inactive: [1] 15.7% | [2] 1.1% | [3] 11.9% | [4] -21.9% | [5] 1.1%

COc1cc2c(cc1OC)C1CC(CC(N)=O)(C(N)=O)CCN1CC2 (stereo not given)
inactive: [1] 2.35% | [2] 16.6% | [6] -49.5% | [4] 1.5% | [5] 17.5%

O=C(Nc1ccccc1C(=O)O)C(=O)C(C(=O)c1ccccc1-c1ccccc1)C1OC(=O)c2ccccc21 (stereo not given)
inactive: [1] 26.1% | [2] 5.65% | [6] -38.6% | [4] 6.25% | [5] 13.9%

O=C(/C=C/c1ccccc1)NC(=S)Nc1ccc(F)c([N+](=O)[O-])c1
inactive: [1] 7.6% | [2] 6.05% | [6] 12.7% | [4] 21.6% | [5] 12.2%

Cc1c([N+](=O)[O-])cc2c(c1[N+](=O)[O-])C(=O)c1ccccc1-2
inactive: [1] -2.1% | [2] 4.35% | [6] -14.9% | [4] -6.05% | [5] 7.9%

FC(F)(F)C(F)(F)C(F)(F)c1nc(C(F)(F)C(F)(F)C(F)(F)F)nc(C(F)(F)C(F)(F)C(F)(F)F)n1
inactive: [1] 22.1% | [2] -1% | [6] 18.6% | [4] 15.1% | [5] 25.6%

CCCCCC(CCCC)OC(=O)Nc1ccccc1 (stereo not given)
inactive: [1] -4.35% | [2] 7.85% | [6] -7% | [4] -1.15% | [5] 4.6%

CN(C)CCCNC(=O)CCNC(=O)c1cc(NC(=O)c2cc(NC(=O)c3cc(NC(=O)c4nccn4C)cn3C)cn2C)cn1C
inactive: [1] 24.4% | [2] -23.4% | [6] 12.4% | [4] -5.15% | [5] 7.15%

COc1ccccc1C(=O)N/N=C/c1ccccc1Cl
inactive: [1] 4.25% | [2] 35.3% | [6] -4.3% | [4] 9.05% | [5] 30.1%

COC(=O)C(=[N+]=[N-])C(=O)c1ccc([N+](=O)[O-])cc1
inactive: [1] 65.5% | [2] 23.9% | [6] 41.8% | [4] 20.6% | [5] 42.3%

COC(=O)C1(CC(=O)c2ccc(Cl)cc2Cl)NC(=S)NC(=O)C1C#N (stereo not given)
inactive: [1] 19.4% | [2] 9.05% | [6] 16.2% | [4] 4.45% | [5] 18.8%

O=C(Nc1c(C(=O)NC2CCCCC2)[nH]c(=O)[nH]c1=O)c1ccc(Cl)cc1
inactive: [1] -18.8% | [2] -1.35% | [6] 2.85% | [4] -0.25% | [5] 5.5%

CC(=O)NC1C(OCC(=O)NC(C)C(=O)NC(CCC(=O)NCCCCCNc2ccc([N+](=O)[O-])c3[nH]c4ccccc4c(=O)c23)C(N)=O)C(O)C(CO)OC1(C)OCc1ccccc1 (stereo not given)
inactive: [1] -7.65% | [2] -3.35% | [6] 21.2% | [4] -12.1% | [5] 18.1%

O=c1[nH]n2c(=O)cc[nH]c2c1-c1nnns1
inactive: [1] -15.8% | [2] -2.95% | [6] 9.65% | [4] -21.1% | [5] -25.2%

Cc1cc(C(=O)c2ccccc2)ccc1[N+](=O)[O-]
inactive: [1] 23.1% | [2] -11% | [6] -0.5% | [4] -0.65% | [5] 7.1%

CCCC(=O)Oc1ccc(Cl)cc1
inactive: [1] 12.9% | [2] -4.45% | [6] 20.1% | [4] 1.45% | [5] -6.65%

NC(=O)C1C[C@@H](O)CN1C(=O)c1ccc2c(c1)OCO2 (stereo not given in full)
inactive: [1] -11.6% | [2] -9.8% | [6] 6.5% | [4] 3.05% | [5] 1.25%

ClC(=Nc1ccccc1)c1cc(N2CCOCC2)ccn1
inactive: [1] 24.1% | [2] 11.1% | [6] 8.35% | [4] 19.1% | [5] 14%

COc1cc(NS(=O)(=O)c2ccc(C)cc2)c2nccnc2c1
inactive: [1] 14.1% | [2] 15.7% | [6] -3.35% | [4] 11.9% | [5] 29.6%

C/C(=N/NC(N)=O)C1c2ccccc2Cc2ccccc21
inactive: [1] 18.1% | [2] -2.25% | [6] -0.3% | [4] 16.9% | [5] -8.15%

CC1(c2ccccc2)CC(c2cccc([N+](=O)[O-])c2)=NO1 (stereo not given)
inactive: [1] 27.4% | [2] 15.9% | [6] 34.9% | [4] 28.6% | [5] 23.4%

CCOC(=O)NNC(=O)NC12CC3CC(CC(C3)C1)C2
inactive: [1] -16.7% | [2] -7.7% | [6] -24.6% | [4] -3.85% | [5] 1.75%

NCCNCc1ccncc1
inactive: [1] -38% | [2] -41.5% | [6] -11.3% | [4] -47.2% | [5] -27.2%

Nc1nc(N)c2c(n1)Nc1ccc(Cl)nc1S2
active: [1] 94.2% | [4] 81.1% | [5] 93.8%
inactive: [2] 69.3% | [6] 52.2%

COc1ccc(C2C(Cl)C(=O)N2n2cnc3ccccc3c2=O)cc1OC (stereo not given)
inactive: [1] -20.7% | [2] -0.35% | [6] 8.9% | [4] -10.9% | [5] -21.6%

Cc1cc(OCCN(C)C)cc(C)c1Cl
inactive: [1] -2% | [2] -0.75% | [6] 37.6% | [4] -16.9% | [5] 8.8%

CCOC(=O)c1nc2c([nH]1)c(=O)n(C)c(=O)n2C
inactive: [1] 28.8% | [2] 10.7% | [6] 30.1% | [4] 9.8% | [5] 1.4%

C/C(CC(=O)Nc1cccc([N+](=O)[O-])c1)=N\NC(=O)CC#N
inactive: [1] -3.45% | [2] -13.3% | [6] 12.1% | [4] -8.45% | [5] 2.35%

CC1=CC2C3C(=O)OC(=O)C3C1C(Cc1ccccc1)N2C (stereo not given)
inactive: [1] 14.5% | [2] -1.85% | [6] 12.9% | [4] -6.55% | [5] 21.5%

CN(C)CCCNC(=O)N/N=C\c1cccc2ccccc12
inactive: [1] -2.9% | [2] -24% | [6] 14.8% | [4] -4% | [5] -6.45%

CON(C)S(=O)(=O)c1ccc(Cl)cc1
inactive: [1] 7.75% | [2] -9.5% | [6] -18.9% | [4] -2.25% | [5] -6.2%

CC(=O)N(C)c1ccc(NC(=S)NC(=O)c2cccc([N+](=O)[O-])c2)cc1
inactive: [1] 3.55% | [2] 21.6% | [6] -4.15% | [4] 27.5% | [5] 7.05%

c1ccc2c(-c3ccncc3)c3ccccc3cc2c1
inactive: [1] 20.8% | [2] 2.6% | [6] 0.45% | [4] 6.5% | [5] 20.3%

Cc1cc2c(C(C)C)c(O)c(O)c(C=Nc3ccc(N=Nc4ccccc4)cc3)c2c(O)c1-c1c(C)cc2c(C(C)C)c(O)c(O)c(C=Nc3ccc(N=Nc4ccccc4)cc3)c2c1O
inactive: [1] -4.7% | [2] 0.4% | [6] -21.8% | [4] -3.35% | [5] -4.65%

COc1cc(C(c2ccc3c(c2)OCO3)C2SCCCS2)cc(OC)c1OC (stereo not given)
inactive: [1] 25.2% | [2] 13.7% | [6] 6.6% | [4] -12% | [5] 37.9%

O=[N+]([O-])c1ccc(C2=NOC3COC4C=CC=CC4OCC23)cc1 (stereo not given)
inactive: [1] -3.4% | [2] -29.7% | [6] -2.55% | [4] 5.95% | [5] -7.5%

COCCOCCOCCC(=O)NC1CC2CCC1(C)C2(C)C (stereo not given)
inactive: [1] -10.5% | [2] -1.85% | [6] -16.7% | [4] 23.7% | [5] 15.4%

CC(C)(C)NC(=O)NCc1ccc(Cl)cc1
inactive: [1] -0.5% | [2] -16.1% | [6] -29.6% | [4] 1% | [5] -9.8%

CCc1ccccc1NC(=O)C1=C(C)NC(C)=C(C(=O)Nc2ccccc2CC)C1c1ccc2c(c1)OCO2
inactive: [1] -9.35% | [2] 3.6% | [6] -7.8% | [4] -0.75% | [5] -4%

CCCC1C(C#N)(C#N)C(C#N)=C(N)C1(C)C(C)=O (stereo not given)
inactive: [1] 3.4% | [2] 6.8% | [6] 0.4% | [4] -23.8% | [5] -34.9%
